Assay results published in PubChem BioAssay AID1578 (Sanford-Burnham Center for Chemical Genomics, 2009).
Among all 290,000 compounds or so, about 3,000 (1%) were called active. The sample as a whole holds a higher share of actives than the screen did. Unmarked numbers belong to inactive results. Rule as the data show it: active = inhibition mostly above about 36% (no sharp cut-off); inactive = mostly below about 34%.

Assay: inhibition of NOD1-driven NF-kB reporter – cell-based, luminescence, uHTS, primary screen (AID 1578);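 also: HEK-293T reporter cells stimulated with the NOD1 agonist gamma-tri-DAP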
Conditions: NOD1-driven NF-kB luciferase reporter cells, at 4 µM, hits give high values

| Compound | inhibition |
| --- | --- |
| S=c1sc2c(N3CCN(Cc4ccccc4)CC3)ncnc2n1-c1ccccc1 | -6.8% |
| CC1(C)Cc2c(sc3c2c(=N)n(Cc2ccco2)c(=O)n3CC(=O)Nc2ccc(Cl)cc2)CO1 | 1% |
| O=C(O)CSc1nnc(-c2ccc(Cl)cc2Cl)n1-c1ccc(Br)cc1 | 14.7% |
| COc1ccc(OCC(O)CNC2CCCC2)cc1 (stereo not drawn) | 5.8% |
| Cc1[nH][nH]c(=O)c1C(c1c(C)[nH][nH]c1=O)c1cn(Cc2cccc3ccccc23)c2ccccc12 | 10.6% |
| COc1ccc(CCNC(=O)c2cccs2)cc1OC | -51.6% |
| CCn1c(=O)c(C(=O)CC#N)c(N)n(Cc2ccccc2)c1=O | -11.1% |
| O=C(Cn1c(=O)[nH]c2ccccc2c1=O)Nc1cccnc1 | -10.3% |
| COC(=O)CCCCC1SCC2NC(=O)NC21O (stereo not drawn) | -2.5% |
| CCCCN(CCCC)c1ncnc2nc[nH]c12 | 84.5% (active) |
| Cc1ccc(-c2nc3ccccc3n3nnnc23)cc1 | -53.8% |
| CC(C)(C)c1cnnn1-c1ccc(C(=O)CCl)cc1 | 77.3% (active) |
| COc1cccc(CN2CCN(C3CCOCC3)CC2CCO)c1 (stereo not drawn) | 2.6% |
| CC(NS(=O)(=O)c1ccc(Br)cc1)c1ccccc1 (stereo not drawn) | -16.8% |
| CC1(C)CC2CC(C)(CN2c2ncnc3ccc(Br)cc23)C1 (stereo not drawn) | 39.1% |
| Cc1nc(SCCOc2ccc(F)cc2)c2ccccc2n1 | -33.3% |
| CN(C(=O)CC1C(=O)NCCN1Cc1cccc(F)c1F)C1CCOCC1 (stereo not drawn) | -24.4% |
| Cc1cc(C(=O)NC2CCCCC2C)c2ccccc2n1 (stereo not drawn) | 1.8% |
| CNC(=O)C1CCN(S(=O)(=O)c2c(C)noc2/C=C/N(C)C)CC1 | -22.5% |
| CN1CCN(CCCNc2c(C=O)c(=O)[nH]c3ccccc23)CC1 | -5.5% |

| Compound | inhibition |
| --- | --- |
| Cn1c(-c2ccccc2)cnc1SCC(=O)N1CCCCC1 | 32% (active) |
| CCC(O)(CC)C(=O)N/N=C/c1cc(Br)cc(Br)c1O | 1.3% |
| COc1cc(OC)cc(C(=O)Nc2ccc(S(=O)(=O)N3CCOCC3)cc2)c1 | -9.3% |
| O=C(O)c1cc(C(F)(F)F)nc2c(C(F)(F)F)cccc12 | -18.1% |
| CCOc1c(Cl)cc(CNc2nnnn2C)cc1OC | -41.1% |
| CCC1CCCCN1S(=O)(=O)c1ccc(S(=O)(=O)N(Cc2cccs2)C2CC2)cc1 (stereo not drawn) | 7.6% |
| O=C1CSC(c2cn(-c3ccccc3)nc2-c2cc3ccccc3oc2=O)N1Cc1ccco1 (stereo not drawn) | 3.1% |
| COc1cc(C(=O)Nc2scc(-c3ccc(C)cc3)c2C(=O)O)cc(OC)c1OC | 12.7% |
| CCCCCCCCOC(=O)C(NC(=O)CCC(=O)Nc1ccc(S(N)(=O)=O)cc1)C(O)c1ccccc1 (stereo not drawn) | -2.4% |
| O=c1ccc(Cc2ccc(Cl)cc2)n[nH]1 | -29.8% |
| CCc1cc2c(=O)[nH]c(Cc3ccccc3)nc2s1 | 0.4% |
| Cc1sc2ncnc(NCc3ccco3)c2c1C | -21.2% |
| O=C(Cc1ccccc1)NNC(=O)Nc1ccccc1 | -23.5% |
| CC(=O)N1[C@H](Cc2ccccc2)C=C[C@]1(C)C(=O)NCc1ccc(C)o1 | 99.7% (active) |
| COc1cccc(-c2cc(C(F)(F)F)nc(-n3cncn3)n2)c1 | 97.6% (active) |
| COc1ccc(-c2cc(C(=O)N/N=C(\C)c3ccco3)c3ccccc3n2)c(OC)c1 | -42.5% |
| CN(C)CCOc1cccc(Cl)c1 | -12.3% |
| CC(C)N(C(=O)CO/N=C/c1cccc([N+](=O)[O-])c1)C(C)C | -4.4% |
| COc1cccc(C(CNC(=O)C(c2ccccc2)c2ccccc2)N(C)C)c1 (stereo not drawn) | -20.7% |
| COc1ccc(C(CC(=O)c2ccc(C)cc2)C(C#N)C#N)cc1OC (stereo not drawn) | 80.7% (active) |

| Compound | inhibition |
| --- | --- |
| CN(C)S(=O)(=O)c1cccc(C(=O)OCC(=O)Nc2sccc2C#N)c1 | 5.6% |
| O=C(Cc1ccc(F)cc1)Nc1nccs1 | -24.2% |
| COCCCNC(=O)C(=O)Nc1cc2c3c(c1)CCC(=O)N3CCC2 | 19.6% |
| Cc1cc(Cl)ccc1OCC(=O)Nc1ccncc1 | 23.8% |
| Cc1ccc(N2CC(C(=O)NC3CC3)CC2=O)cc1 (stereo not drawn) | 17.9% |
| Cc1c(NS(=O)(=O)c2ccc3c(c2)NC(=O)CC(=O)N3)cccc1[N+](=O)[O-] | -6.1% |
| CCOC(=O)Cc1ccc(NC(=O)c2ccc(C(C)(C)C)cc2)cc1 | 69.9% (active) |
| COc1ccc(NC(=S)Nc2ccc(N)c([N+](=O)[O-])c2)cc1 | -69.8% |
| Cc1cc(C)c(C)c(S(=O)(=O)N2CCCCC2C(=O)O)c1C (stereo not drawn) | 0.3% |
| Cc1ccccc1CN1CCN(CC(=O)NCc2ccco2)C1=O | -14.9% |
| C=CCNC(=O)C1CCN(c2c([N+](=O)[O-])cc(C(F)(F)F)cc2[N+](=O)[O-])CC1 | 2.2% |
| O=P(c1ccccc1)(c1ccccc1)C1CCCO1 (stereo not drawn) | 4.7% |
| CCOC(=O)C1=C(C)NC(=O)NC1c1cc2c(cc1Br)OCO2 (stereo not drawn) | -20.8% |
| CCc1noc(C)c1C(=O)Nc1ccccc1C(C)(C)C | 38.7% |
| CCOc1cccc(NC(=O)C2CC(=O)N(C)C(=Nc3ccccc3)S2)c1 (stereo not drawn) | 5.5% |
| CCOC(=O)c1c(CCl)nc2ccccc2c1-c1ccccc1 | 19.7% |
| O=C(Nc1ccc(Br)cc1)c1cccc(S(=O)(=O)Nc2cnc3ccccc3c2)c1 | 48.2% |
| CCSc1nc(N)c(C#N)c(-c2ccccc2Cl)c1C#N | -2.6% |
